SMN2 splice enh: qHTS Assay for Enhancers of SMN2 Splice Variant Expression. HEK293 SMN2-luciferase splicing reporter, luminescence, 30-36 h. Potency, µM (series often up to 46.1 µM), for the others: at the top dose activity change, positive = activation, hits mostly activators. hit rate 2.8% among 210,000. AID 1458, 2008; also: % of control where 0% means no effect; nearly all actives have a fitted effect of over 55% in size
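qHTS luciferase splicing reporter: luminescence rises when SMN2 exon 7 is included in transfected HEK293 cells. Compound exposure lasted 30-36 h at 37C, with 4.5 mM final sodium butyrate as control, followed by a ONE-Glo read.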
FLuc counter: qHTS profiling assay for firefly luciferase inhibitor/activator using purifed enzyme and Km concentrations of substrates (counterscreen for miR-21 project). Luciferin 4-monooxygenase (Photinus pyralis), P08659. purified FLuc, Km substrates, luminescence inhibition. Potency, µM (highest dose often 57.5 µM), without a hit: top-dose activity change, negative = inhibition, hits mostly inhibitors. hit rate 6.9% among 360,000;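 also: plate controls were vehicle for no effect and reference inhibitor for full effect; nearly all actives have a fitted effect of over 55% in size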
Target sequence (P08659 whole entry, looked up): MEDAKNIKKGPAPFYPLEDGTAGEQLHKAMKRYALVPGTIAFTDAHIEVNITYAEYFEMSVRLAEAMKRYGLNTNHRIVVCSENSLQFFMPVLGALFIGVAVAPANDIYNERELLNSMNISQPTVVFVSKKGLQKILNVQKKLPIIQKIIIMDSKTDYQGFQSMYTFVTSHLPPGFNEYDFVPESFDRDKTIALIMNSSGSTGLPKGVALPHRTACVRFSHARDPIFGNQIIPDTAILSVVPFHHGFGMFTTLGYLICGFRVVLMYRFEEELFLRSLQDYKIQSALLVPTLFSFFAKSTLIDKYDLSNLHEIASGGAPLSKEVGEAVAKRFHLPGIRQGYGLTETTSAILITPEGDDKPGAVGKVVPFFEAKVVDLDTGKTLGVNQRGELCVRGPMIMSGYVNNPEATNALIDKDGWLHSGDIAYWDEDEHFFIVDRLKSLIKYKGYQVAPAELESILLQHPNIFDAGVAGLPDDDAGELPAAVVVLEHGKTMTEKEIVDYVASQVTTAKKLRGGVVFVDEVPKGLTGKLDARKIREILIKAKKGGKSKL
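Purified P. pyralis luciferase (10nM final) with 10uM D-luciferin and 10uM ATP (Km levels) in 50mM Tris acetate pH 7.5, 10mM Mg acetate, 0.01% Tween-20, 0.05% BSA; qHTS 6-point titration, ~60 µM downward; luminescence read.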
ELG1 genotoxic: qHTS screen for small molecules that induce genotoxicity in human embryonic kidney (HEK293T) cells expressing luciferase-tagged ELG1; HEK293T ELG1-luciferase reporter, luminescence, 16 h; Potency, µM (doses to about 46 µM), inactives show at the top dose activity change, positive = activation, hits mostly activators; hit rate 1.3% among 330,000; AID 504466, 2011; also: % of control where 0% means no effect; nearly all actives have a fitted effect of over 60% in size
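16 hr compound incubation (37 °C, 5% CO2) of HEK293T cells carrying luciferase-tagged ELG1; luciferase then measured by ONE-Glo luminescence after 30 min at RT.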
NPC1 promoter act: qHTS Assay for NPC1 Promoter Activators | Huh7 NPC1 promoter luciferase reporter, 24 h | Potency, µM (highest dose often 9.22 µM), inactives show at the highest dose activation, actives largely listed as activators | hit rate 2.4% among 320,000; also: % of control where 0% means no effect; nearly all actives have a fitted effect of over 60% in size
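Cells: Huh7 expressing luciferase under the NPC1 promoter, 1500/well. Seeded 2 h, compound added, incubated 24 h at 37 °C. Luciferase reagent, 10 min ambient, then luminescence.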
Rab9 promoter act: qHTS Assay for Rab9 Promoter Activators; Huh7 Rab9 promoter-luciferase reporter, luminescence, 24 h; Potency, µM (titrated, usually from 9.22 µM), for the others: top-dose activation, negative = inhibition, usual class: activators; hit rate 2.8% among 320,000; AID 485297, 2010; also: % of control where 0% means no effect; nearly all actives have a fitted effect of over 60% in size
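Huh7 cells stably carrying Rab9 promoter–luciferase reporter, plated 1500 cells/well, compound added after 2 h and incubated 24 h at 37 °C; luciferase luminescence then read after 10 min with detection reagent.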
An asterisk follows results filed as active; [ ] = another dose, or the depositor's remark. This is a sample that favours compounds with a hit; in the whole collection about 7.5% have one here. Calls follow the shape of the dose curve; as a rule, active = well fitted curve in the direction sought with a large enough effect; inconclusive = small, poorly fitted or top-dose-only effect, or another doubt; inactive = no such curve, though single readings can be large; an effect the other way counts as inactive or inconclusive. Potency is read from the fitted curve at half-maximal effect.

How did COc1cc(C)nc(-c2csc(C)n2)n1 do in these assays?
FLuc counter: -1%; ELG1 genotoxic: -1%; NPC1 promoter act: 6%; Rab9 promoter act: 1%

How did CC1=CC(=C2C(=O)c3ccccc3C2=O)C=C(C)N1Cc1ccco1 do in these assays?
SMN2 splice enh: 14µM*; FLuc counter: 3.4µM*; ELG1 genotoxic: 18%; NPC1 promoter act: 2.2µM*; Rab9 promoter act: 1.6µM*

What do the screens show for `Clc1ccc(CSCCc2ccncc2)cc1Cl`?
SMN2 splice enh: -5%[9.22 µM]

What do the screens show for `c1ccn2cc(-c3ccc4c(c3)OCCO4)nc2c1`?
SMN2 splice enh: 0.4µM*; FLuc counter: 0.48µM*; ELG1 genotoxic: 0.29µM*; NPC1 promoter act: inconclusive; Rab9 promoter act: 0.63µM*

Results for COc1ccccc1CNC(=O)c1oc2ccc3c(c2c1C)C(=O)CC(C)(C)O3 ?
SMN2 splice enh: 13%; FLuc counter: 5.4µM*

How did C=CCn1c(C)cc(C(=O)COC(=O)CCc2cc(OC)c(OC)c(OC)c2)c1C do in these assays?
ELG1 genotoxic: 2%

How did Nc1nc(N2CCCCC2)nc2ccccc12 do in these assays?
SMN2 splice enh: 16%; FLuc counter: inconclusive; ELG1 genotoxic: 0%; NPC1 promoter act: 3%; Rab9 promoter act: 0%

What do the screens show for `COc1ccc(CN2C(=O)c3ccccc3C(/C=N/OCc3ccc(Cl)cc3)C2=O)cc1` (configuration not stated)?
SMN2 splice enh: -61%; FLuc counter: 21µM*; ELG1 genotoxic: -8%; NPC1 promoter act: -4%; Rab9 promoter act: -3%

What do the screens show for `CCc1ccc(NC(=O)CCc2c(C)nn(-c3ccc(N4CCOCC4)nn3)c2C)cc1`?
FLuc counter: inconclusive; ELG1 genotoxic: 5%; NPC1 promoter act: 21%; Rab9 promoter act: 14%

How did CCc1cc(C(=O)NNC(=S)Nc2cccc(C)c2)cs1 do in these assays?
SMN2 splice enh: 14µM*; FLuc counter: 3.4µM*; ELG1 genotoxic: 13%; NPC1 promoter act: 3.5µM*; Rab9 promoter act: 3.2µM*

What do the screens show for `COC(=O)CN=C1OC(=O)N2C(=O)C3=C4C(C[C@H]5C(=O)N(c6ccccc6)C(=O)[C@H]5[C@H]4[C@@]12Cc1ccccc1)[C@H]1C(=O)N(c2ccccc2)C(=O)[C@H]1[C@H]3C` (some centres not stated)?
SMN2 splice enh: 2%

How did CCc1nnc(NC(=O)/C=C/c2ccco2)s1 do in these assays?
SMN2 splice enh: 13µM*; FLuc counter: inconclusive; ELG1 genotoxic: inconclusive; NPC1 promoter act: inconclusive; Rab9 promoter act: 1.8µM*

Results for Nc1ccccc1SCc1cn2cccnc2n1 ?
SMN2 splice enh: inconclusive; FLuc counter: -20%; ELG1 genotoxic: inconclusive; NPC1 promoter act: 17%; Rab9 promoter act: 0%

Results for CCCN1C(=O)c2cc(C(=O)NC3CCCCCC3)ccc2C1O (configuration not stated) ?
SMN2 splice enh: 10µM*; FLuc counter: 13µM*; ELG1 genotoxic: 9.2µM*; NPC1 promoter act: 2µM*; Rab9 promoter act: 2.2µM*

How did COc1c(C)cc(Br)cc1C(=O)Nc1ccc(N2CCN(S(C)(=O)=O)CC2)cc1 do in these assays?
SMN2 splice enh: 0%; FLuc counter: 2%; ELG1 genotoxic: 6%; NPC1 promoter act: -5%; Rab9 promoter act: -1%[1.84 µM]

How did CN(C)c1ccc(C(=C2C=CC(=[N+](C)C)C=C2)c2c(O)c(S(=O)(=O)O)cc3cc(S(=O)(=O)O)ccc23)cc1 do in these assays?
SMN2 splice enh: -43%[9.22 µM]

How did Cc1ccc(-c2nnc(NC(=O)c3ccco3)o2)c(C)c1 do in these assays?
FLuc counter: 2.7µM*; ELG1 genotoxic: -4%; NPC1 promoter act: inconclusive; Rab9 promoter act: inconclusive

How did CCOC(=O)C1(Cc2cccc(OC)c2)CCCN(C(=O)c2cc(CC(C)C)[nH]n2)C1 (configuration not stated) do in these assays?
FLuc counter: 21µM*; ELG1 genotoxic: inconclusive; NPC1 promoter act: inconclusive; Rab9 promoter act: 3.5µM*

Results for Cc1cccc(NC(=S)NC2CC3C=CC2C3)c1 (configuration not stated) ?
FLuc counter: inconclusive; ELG1 genotoxic: 1%; NPC1 promoter act: -5%; Rab9 promoter act: 4%

What do the screens show for `O=C(Nc1cccc(C(F)(F)F)c1)c1cc(S(=O)(=O)N2CCCC2)c[nH]1`?
FLuc counter: 17µM*

What do the screens show for `COc1ccc2cc(C(=O)Nc3ccccc3)sc(=O)c2c1OC`?
SMN2 splice enh: 19%; FLuc counter: 8%; ELG1 genotoxic: 16%; NPC1 promoter act: -1%; Rab9 promoter act: 29%

How did COc1ccc(NC(=O)CC2C(=O)N(c3cccc(OC)c3)C(=O)N2Cc2ccc3c(c2)OCO3)cc1 (configuration not stated) do in these assays?
SMN2 splice enh: -9%; FLuc counter: 0%

What do the screens show for `Nc1[nH]n2c(=O)cc(-c3ccccc3)nc2c1N=Nc1ccc(S(N)(=O)=O)cc1`?
FLuc counter: 9.5µM*; ELG1 genotoxic: 0%; NPC1 promoter act: -3%; Rab9 promoter act: -15%

How did N#C/C(=C/c1ccc(N2CCOCC2)o1)c1ccc(Cl)cc1 do in these assays?
SMN2 splice enh: inconclusive; FLuc counter: 8.5µM*; ELG1 genotoxic: inconclusive; NPC1 promoter act: 3.5µM*; Rab9 promoter act: 2.8µM*

What do the screens show for `COc1ccc(-n2nc3ccc(NS(C)(=O)=O)cc3n2)cc1Cl`?
SMN2 splice enh: 25%; FLuc counter: 3.4µM*; ELG1 genotoxic: 16µM*; NPC1 promoter act: inconclusive; Rab9 promoter act: 25%

What do the screens show for `CC(=O)NCCOc1cccc(OCCNC(C)=O)c1`?
SMN2 splice enh: -14%; FLuc counter: 2%; ELG1 genotoxic: 0%; NPC1 promoter act: -1%; Rab9 promoter act: 2%

How did CC(=O)Nc1nc2cc3c(cc2s1)OCCO3 do in these assays?
FLuc counter: 7.6µM*; ELG1 genotoxic: inconclusive; NPC1 promoter act: 1.6µM*; Rab9 promoter act: 1.4µM*

How did O=C(COC(=O)COc1ccc(Cl)cc1Cl)NC1CCCC1 do in these assays?
FLuc counter: 13%; ELG1 genotoxic: 2%; NPC1 promoter act: -5%; Rab9 promoter act: 0%

What do the screens show for `COc1ccc(OC)cc1`?
SMN2 splice enh: 9%; ELG1 genotoxic: 1%

How did c1ccc(-n2ncc3c2ncn2nc(-c4ccco4)nc32)cc1 do in these assays?
SMN2 splice enh: 11µM*; FLuc counter: 0.85µM*; ELG1 genotoxic: 1.6µM*; NPC1 promoter act: 3.2µM*; Rab9 promoter act: 1.1µM*

Results for O=[N+]([O-])c1cccnc1Oc1ccc(OCc2ccccc2)cc1 ?
FLuc counter: 17µM*; ELG1 genotoxic: inconclusive; NPC1 promoter act: inconclusive; Rab9 promoter act: inconclusive

High-throughput results from PubChem BioAssay.
